These results are taken from the supplement of paper PMC12819154, “High-throughput peptide-centric local stability assay extends protein–ligand identification to membrane proteins, tissues and bacteria” (Nature Structural & Molecular Biology, 2025).

Sequence of UniProt Q9ERK4 (Q9ERK4 whole entry): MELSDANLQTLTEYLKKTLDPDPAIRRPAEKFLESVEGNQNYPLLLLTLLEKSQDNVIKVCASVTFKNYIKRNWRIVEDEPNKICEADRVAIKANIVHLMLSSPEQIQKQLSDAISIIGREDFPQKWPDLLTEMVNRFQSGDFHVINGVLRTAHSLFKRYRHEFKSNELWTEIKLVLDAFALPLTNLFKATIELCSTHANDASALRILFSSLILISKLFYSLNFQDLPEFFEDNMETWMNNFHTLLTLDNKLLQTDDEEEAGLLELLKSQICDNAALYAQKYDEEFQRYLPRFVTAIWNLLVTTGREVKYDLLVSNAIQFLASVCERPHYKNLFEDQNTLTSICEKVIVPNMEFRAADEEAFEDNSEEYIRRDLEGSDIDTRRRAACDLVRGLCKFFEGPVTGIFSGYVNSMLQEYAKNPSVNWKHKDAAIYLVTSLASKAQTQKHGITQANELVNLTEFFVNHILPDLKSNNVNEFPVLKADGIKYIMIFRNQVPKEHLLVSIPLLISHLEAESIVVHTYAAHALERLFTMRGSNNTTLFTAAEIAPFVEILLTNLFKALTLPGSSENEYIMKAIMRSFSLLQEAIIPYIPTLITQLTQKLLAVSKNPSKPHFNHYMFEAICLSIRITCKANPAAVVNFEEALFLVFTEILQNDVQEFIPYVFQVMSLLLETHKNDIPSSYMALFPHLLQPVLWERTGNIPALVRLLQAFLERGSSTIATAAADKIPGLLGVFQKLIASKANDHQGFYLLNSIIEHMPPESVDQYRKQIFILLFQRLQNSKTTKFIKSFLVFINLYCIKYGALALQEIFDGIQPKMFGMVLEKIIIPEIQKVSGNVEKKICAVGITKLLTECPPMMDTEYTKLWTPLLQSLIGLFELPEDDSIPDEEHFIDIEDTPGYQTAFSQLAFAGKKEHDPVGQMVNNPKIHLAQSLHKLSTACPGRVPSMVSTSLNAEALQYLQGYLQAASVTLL
Sequence of UniProt Q60772 (Q60772 whole entry): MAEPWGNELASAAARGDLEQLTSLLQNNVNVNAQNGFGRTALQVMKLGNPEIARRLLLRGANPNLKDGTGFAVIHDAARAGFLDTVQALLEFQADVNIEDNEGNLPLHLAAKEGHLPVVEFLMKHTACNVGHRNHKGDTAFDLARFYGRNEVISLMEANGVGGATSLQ
Sequence of UniProt P06728 (P06728 whole entry): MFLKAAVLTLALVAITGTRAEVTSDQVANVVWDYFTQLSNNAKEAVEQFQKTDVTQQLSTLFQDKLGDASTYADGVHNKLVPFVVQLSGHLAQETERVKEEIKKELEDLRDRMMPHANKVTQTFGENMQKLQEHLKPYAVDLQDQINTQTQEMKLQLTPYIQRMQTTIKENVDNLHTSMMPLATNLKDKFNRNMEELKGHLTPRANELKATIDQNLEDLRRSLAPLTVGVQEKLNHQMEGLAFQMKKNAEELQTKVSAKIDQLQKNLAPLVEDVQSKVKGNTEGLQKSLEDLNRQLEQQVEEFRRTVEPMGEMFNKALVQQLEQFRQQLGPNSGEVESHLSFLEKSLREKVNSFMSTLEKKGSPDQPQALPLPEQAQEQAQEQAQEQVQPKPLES
Sequence of UniProt Q99LB7 (Q99LB7 whole entry): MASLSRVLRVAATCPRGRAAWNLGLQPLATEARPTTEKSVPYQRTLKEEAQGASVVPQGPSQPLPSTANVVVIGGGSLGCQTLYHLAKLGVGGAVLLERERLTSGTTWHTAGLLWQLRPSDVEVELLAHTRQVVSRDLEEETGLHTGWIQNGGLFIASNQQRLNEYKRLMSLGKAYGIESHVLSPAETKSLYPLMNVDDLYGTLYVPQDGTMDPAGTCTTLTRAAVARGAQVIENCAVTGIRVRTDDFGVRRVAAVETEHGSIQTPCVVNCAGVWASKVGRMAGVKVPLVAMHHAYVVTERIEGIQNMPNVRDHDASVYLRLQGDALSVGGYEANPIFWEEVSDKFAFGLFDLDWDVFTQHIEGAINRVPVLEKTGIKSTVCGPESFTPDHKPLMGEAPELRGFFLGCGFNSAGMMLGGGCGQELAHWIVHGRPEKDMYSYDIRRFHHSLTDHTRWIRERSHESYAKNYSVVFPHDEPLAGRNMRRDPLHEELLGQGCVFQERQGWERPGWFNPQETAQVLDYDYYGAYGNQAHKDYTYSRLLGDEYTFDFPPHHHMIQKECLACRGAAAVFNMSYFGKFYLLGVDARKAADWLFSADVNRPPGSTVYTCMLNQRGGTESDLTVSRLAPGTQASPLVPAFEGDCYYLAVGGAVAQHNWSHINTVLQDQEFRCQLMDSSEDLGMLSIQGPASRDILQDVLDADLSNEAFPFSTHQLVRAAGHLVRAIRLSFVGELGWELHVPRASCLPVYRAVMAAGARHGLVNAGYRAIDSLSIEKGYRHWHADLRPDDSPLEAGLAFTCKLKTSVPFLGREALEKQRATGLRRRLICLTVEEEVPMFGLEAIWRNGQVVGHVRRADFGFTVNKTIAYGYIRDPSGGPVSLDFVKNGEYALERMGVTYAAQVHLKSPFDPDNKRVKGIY
Sequence of UniProt Q9Z2B9 (Q9Z2B9 whole entry): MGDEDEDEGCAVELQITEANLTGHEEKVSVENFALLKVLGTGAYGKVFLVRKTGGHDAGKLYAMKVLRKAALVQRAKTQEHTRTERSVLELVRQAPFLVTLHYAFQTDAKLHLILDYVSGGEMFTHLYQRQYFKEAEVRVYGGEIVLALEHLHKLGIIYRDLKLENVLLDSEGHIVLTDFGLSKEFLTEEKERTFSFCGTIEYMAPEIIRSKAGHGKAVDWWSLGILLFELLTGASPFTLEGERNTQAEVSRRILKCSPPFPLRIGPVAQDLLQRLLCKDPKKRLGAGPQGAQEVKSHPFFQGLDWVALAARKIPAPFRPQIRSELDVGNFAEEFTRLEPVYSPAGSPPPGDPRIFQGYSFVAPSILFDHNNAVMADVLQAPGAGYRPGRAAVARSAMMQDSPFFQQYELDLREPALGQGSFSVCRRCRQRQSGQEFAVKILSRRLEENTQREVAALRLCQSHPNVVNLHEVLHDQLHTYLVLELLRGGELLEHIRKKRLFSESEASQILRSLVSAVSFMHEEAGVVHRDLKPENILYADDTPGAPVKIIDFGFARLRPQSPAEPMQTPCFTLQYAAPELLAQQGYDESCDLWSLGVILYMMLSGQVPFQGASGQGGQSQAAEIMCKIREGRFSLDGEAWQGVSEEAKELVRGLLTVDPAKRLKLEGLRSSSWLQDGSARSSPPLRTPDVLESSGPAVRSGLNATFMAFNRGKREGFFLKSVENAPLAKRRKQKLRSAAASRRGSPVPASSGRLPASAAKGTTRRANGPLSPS
Sequence of UniProt Q9WUN2 (Q9WUN2 whole entry): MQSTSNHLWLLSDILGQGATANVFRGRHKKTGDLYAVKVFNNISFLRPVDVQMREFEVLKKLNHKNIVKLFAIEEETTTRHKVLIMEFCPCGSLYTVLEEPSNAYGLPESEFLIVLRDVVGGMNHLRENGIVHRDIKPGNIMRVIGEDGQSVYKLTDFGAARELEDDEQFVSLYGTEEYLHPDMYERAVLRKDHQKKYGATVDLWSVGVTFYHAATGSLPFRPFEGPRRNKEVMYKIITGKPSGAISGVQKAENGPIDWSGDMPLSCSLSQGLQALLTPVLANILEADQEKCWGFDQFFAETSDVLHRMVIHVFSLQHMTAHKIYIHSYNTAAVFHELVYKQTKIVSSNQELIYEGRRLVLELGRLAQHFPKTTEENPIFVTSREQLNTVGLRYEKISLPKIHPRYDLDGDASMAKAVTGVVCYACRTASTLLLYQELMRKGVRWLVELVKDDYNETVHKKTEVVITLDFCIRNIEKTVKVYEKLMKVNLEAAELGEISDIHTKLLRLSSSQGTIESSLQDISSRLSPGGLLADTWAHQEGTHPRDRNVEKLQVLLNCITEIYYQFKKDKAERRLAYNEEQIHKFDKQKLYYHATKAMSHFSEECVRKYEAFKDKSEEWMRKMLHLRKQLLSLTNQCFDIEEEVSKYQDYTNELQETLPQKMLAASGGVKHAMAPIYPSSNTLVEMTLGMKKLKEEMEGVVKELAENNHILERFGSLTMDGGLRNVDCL
Sequence of UniProt Q91Y86 (Q91Y86 whole entry): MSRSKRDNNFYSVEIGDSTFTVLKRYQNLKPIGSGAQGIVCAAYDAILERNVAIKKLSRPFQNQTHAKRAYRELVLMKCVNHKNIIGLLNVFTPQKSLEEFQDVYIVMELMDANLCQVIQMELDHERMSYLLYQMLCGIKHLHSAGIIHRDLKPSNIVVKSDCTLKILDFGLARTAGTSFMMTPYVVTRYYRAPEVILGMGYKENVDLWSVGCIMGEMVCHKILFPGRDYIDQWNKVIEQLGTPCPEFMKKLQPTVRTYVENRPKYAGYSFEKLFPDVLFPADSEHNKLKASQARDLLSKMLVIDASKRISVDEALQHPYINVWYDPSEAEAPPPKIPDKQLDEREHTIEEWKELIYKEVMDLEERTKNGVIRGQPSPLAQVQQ

Compound in this assay: CN[C@@H]1C[C@H]2O[C@@](C)([C@@H]1OC)n1c3ccccc3c3c4c(c5c6ccccc6n2c5c31)C(=O)NC4 [staurosporine]
Description: log2 fold change of tryptic peptide abundance, ligand vs vehicle (limited proteolysis) (log2 ratio); higher = more trypsin-susceptible (destabilized). The conditions noted are these: ligand concentration: 20 uM; sample: mouse liver crude lysate; replicate design: treated separately.
Consider “UniProt P47757 (peptide sequence: QMEKDETVSDCSPHIANIGR, peptide start residue: 196)”, for which the log2 fold change was -1.11.

With “UniProt Q99LB7 (peptide sequence: AYGIESHVLSPAETK, peptide start residue: 175)”, the log2 fold change is -0.446.

As for “UniProt Q91XF0 (peptide sequence: SSQIGAVVSR, peptide start residue: 164)”, the log2 fold change stood at 1.44.

Take “UniProt P20444 (peptide sequence: LGCGPEGER, peptide start residue: 581)”: the log2 fold change was -2.63.

Regarding “UniProt Q9R257 (peptide sequence: FATVEVTDKPVDEALR, peptide start residue: 41)”, the log2 fold change was -0.672.

With “UniProt Q9Z2B9 (peptide sequence: KIPAPFRPQIR, peptide start residue: 313)”, the log2 fold change is -1.34.

Take “UniProt Q9ET43 (peptide sequence: SRLSAIEIDIPVVSHST, peptide start residue: 228)”: the log2 fold change is -0.532.

Turning to “UniProt P14576 (peptide sequence: SAIDLEEMASGLNKRK, peptide start residue: 58)”, the log2 fold change was 0.95.

With “UniProt P02088 (peptide sequence: DFTPAAQAAFQK, peptide start residue: 122)”, the log2 fold change turned out to be 0.285.

In the case of “UniProt Q64133 (peptide sequence: ELGIETYK, peptide start residue: 83)”, the log2 fold change is -0.486.

Take “UniProt Q9WTU6 (peptide sequence: MLVIDPDKR, peptide start residue: 301)”: the log2 fold change is -1.15.

As to “UniProt Q9R0T8 (peptide sequence: DIKPGNIMR, peptide start residue: 135)”, the log2 fold change is -1.44.

For “UniProt Q60772 (peptide sequence: LGNPEIAR, peptide start residue: 47)”, the log2 fold change amounted to 0.494.

Take “UniProt Q9WUN2 (peptide sequence: VFNNISFLRPVDVQMR, peptide start residue: 39)”: the log2 fold change is -2.34.

For the target “UniProt Q91Y86 (peptide sequence: MLVIDASKR, peptide start residue: 301)”, the log2 fold change was -1.79.

With “UniProt Q6ZQ89 (peptide sequence: FIHQECLVQWLK, peptide start residue: 34)”, the log2 fold change was 0.572.

Consider “UniProt Q9EQ20 (peptide sequence: YQQLIKENLKEIAR, peptide start residue: 108)”, for which the log2 fold change is -0.315.

“UniProt Q9ERK4 (peptide sequence: LLQAFLER, peptide start residue: 707)”: the log2 fold change stood at 0.291.

Consider “UniProt Q80UW5 (peptide sequence: GAFGEVAVVR, peptide start residue: 80)”, for which the log2 fold change is -1.9.

On to “UniProt Q3UHJ0 (peptide sequence: DLKVENILLHDR, peptide start residue: 176)”, for which the log2 fold change was -4.22.

“UniProt P47809 (peptide sequence: ISPEQHWDFTAEDLK, peptide start residue: 87)”: the log2 fold change is -0.533.

With “UniProt Q91W52 (peptide sequence: LITTWEK, peptide start residue: 203)”, the log2 fold change amounted to 0.417.

Regarding “UniProt P56395 (peptide sequence: YYTLEEIQK, peptide start residue: 11)”, the log2 fold change turned out to be 0.367.

For “UniProt Q8BGS7 (peptide sequence: LFQLPTPPLSR, peptide start residue: 35)”, the log2 fold change was 0.348.

Regarding “UniProt Q9QZD8 (peptide sequence: MTGMALQVVR, peptide start residue: 43)”, the log2 fold change is 0.567.

In the case of “UniProt Q5F2E8 (peptide sequence: AGNILLTEPGQVK, peptide start residue: 150)”, the log2 fold change is -2.13.

“UniProt Q9Z2A0 (peptide sequence: HIIKENKVPYVTR, peptide start residue: 120)”: the log2 fold change is -2.47.

With “UniProt Q924L1 (peptide sequence: NLISYVVTK, peptide start residue: 55)”, the log2 fold change was determined as 0.543.

In the case of “UniProt P70236 (peptide sequence: ADDLEPIVELGR, peptide start residue: 50)”, the log2 fold change is -2.01.

Consider “UniProt Q8CIM7 (peptide sequence: GNPESSFNDKNLR, peptide start residue: 287)”, for which the log2 fold change was -0.562.

Turning to “UniProt O09110 (peptide sequence: TFITIGDR, peptide start residue: 48)”, the log2 fold change was -0.503.

For the target “UniProt Q8CIN4 (peptide sequence: TIVSIGDPK, peptide start residue: 238)”, the log2 fold change is -2.05.

Take “UniProt P16331 (peptide sequence: RKQFADIAYNYR, peptide start residue: 158)”: the log2 fold change is -0.336.

As for “UniProt P06728 (peptide sequence: LQLTPYIQR, peptide start residue: 155)”, the log2 fold change was found to be 0.346.

For the target “UniProt E9Q3L2 (peptide sequence: ACLSALSEVK, peptide start residue: 1763)”, the log2 fold change is -0.812.

On to “UniProt P47811 (peptide sequence: NYIQSLAQMPK, peptide start residue: 257)”, for which the log2 fold change came out at 0.32.

As for “UniProt Q8C050 (peptide sequence: VLGTGAYGK, peptide start residue: 53)”, the log2 fold change was -1.37.
